Compound activity (PubChem BioAssay)
Only some compounds are listed: those with a hit (about 4.9% of all), similar ones and a draw of the others.
Mdm2 MdmX PPI: inhibitors of human Mdm2/MdmX interaction | AID 485346 | inhibition, % at 8 µM | O15151+Q00987 | hit rate 3% among 330,000 | SaOS-2 split-luciferase Mdm2/MdmX complementation, luminescence;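 active = inhibition of at least 50% at 8 µM in the primary screen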
PP1 inh: blocks human PP1-alpha phosphatase, a PP5 counter-screen; AID 2235; purified PP1alpha, OMFP fluorescence; hit rate 0.9% among 320,000; inhibition, % at 6.7 µM;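 active = inhibition above the mean inhibition of all tested compounds plus 3 SD, computed separately for each screening campaign, cut at about 15% in these data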
Beta apoptosis: beta cell apoptosis inhibition; INS-1E cytokine-induced death, ATP luminescence, 48 h; percent of positive-control rescue, neutral wells zero; protection from apoptosis, % (concentration not given with the values); hit rate 0.8% among 300,000; AID 435005;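 active = Every replicate reaches about 75%, or at least half do and their mean reaches it too, limit read from the data; inconclusive = At least half of replicates reach the limit but their mean does not; inactive = Under half of replicates reach the limit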;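 note: higher means more ATP so stronger rescue from cytokine killing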
PP5 inh: blocks human protein phosphatase 5 activity; P53041; purified PP5c, OMFP substrate fluorescence; inhibition, % at 6.7 µM; hit rate 0.18% among 320,000;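 active = inhibition above the campaign's mean inhibition across all tested compounds plus 3 SD, cut at about 9.5% in these data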
Target sequence (P53041 whole entry, looked up): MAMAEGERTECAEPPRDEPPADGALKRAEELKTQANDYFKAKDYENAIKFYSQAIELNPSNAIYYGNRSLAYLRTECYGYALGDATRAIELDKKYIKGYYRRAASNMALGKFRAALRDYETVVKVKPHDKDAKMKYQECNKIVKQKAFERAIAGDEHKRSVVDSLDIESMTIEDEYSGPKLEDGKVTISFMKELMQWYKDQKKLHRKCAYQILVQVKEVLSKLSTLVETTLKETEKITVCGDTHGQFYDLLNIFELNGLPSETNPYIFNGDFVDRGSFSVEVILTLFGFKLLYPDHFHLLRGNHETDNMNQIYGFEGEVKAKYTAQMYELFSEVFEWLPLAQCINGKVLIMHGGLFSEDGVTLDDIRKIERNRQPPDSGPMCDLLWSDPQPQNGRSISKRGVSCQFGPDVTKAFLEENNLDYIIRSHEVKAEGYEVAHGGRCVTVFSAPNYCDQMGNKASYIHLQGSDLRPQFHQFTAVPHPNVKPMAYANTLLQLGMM
CSC inhib: blocks cancer stem cells; inhibition, % at 7.5 µM; hit rate 1.1% among 300,000; cancer stem cell-like cells viability, luminescence; AID 2717; in the data active = inhibition above about 75%; inconclusive = no clear call, values can overlap the other calls; tested in HMLE shEcad cells
Calb FLC: affects C. albicans growth with fluconazole. growth inhibition, % (concentration not given with the values). C. albicans CaCi-2 (fluconazole-resistant clinical isolate) + fluconazole, Alamar Blue growth, 48 h. hit rate 0.57% among 300,000. AID 1979;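 active = growth inhibition above about 58% in most replicates, limit read from the data, passing the limit was not always enough; inconclusive = exactly half the replicates above a set limit; inactive = most replicates below a set limit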;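 note: all wells also contain fluconazole at 8 µg/ml as a sub-toxic cotreatment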
Each line names hits and unclear results; the compound was inactive in the other large screens.

CCc1ccc(S(=O)(=O)Nc2cc(SCC(=O)O)c(O)c3ccccc23)cc1	CSC inhib 114
CCOc1ccccc1N1Cc2cc(C)c(C)cc2C1	PP1 inh 15.3
CCc1ccccc1NC(=O)CN(C1CCCCC1)S(C)(=O)=O	none
O=C(/C=C\c1ccc(-c2cccc([N+](=O)[O-])c2)o1)N1CCOCC1	Calb FLC 97
O=C(NC1CCCCC1)C(c1ccccn1)N(C(=O)c1csnn1)C1CCCCC1 (configuration not stated)	none
CCN(CC)S(=O)(=O)c1cccc(C(=O)NNC(=O)c2ccc3[nH]c(=O)c(=O)[nH]c3c2)c1	none
CC(C)c1ccc(S(=O)(=O)/N=C2/C=C(Sc3ncn[nH]3)C(=O)c3ccccc32)cc1	Beta apoptosis 132, PP5 inh 11, CSC inhib 105 (no result: Mdm2 MdmX PPI, Calb FLC)
O=[N+]([O-])c1ccc(N/N=C/c2cccc(O)c2O)cc1	CSC inhib 95.6
COC(=O)c1ccc(COc2ccc(/C=C(\C#N)c3nc4ccccc4[nH]3)cc2OC)o1	Calb FLC 79
CCOc1cc(S(=O)(=O)Nc2ccc(CC)cc2)ccc1Cl	CSC inhib 123.1
COc1ccc(-c2cc(C)no2)cc1S(=O)(=O)NCC(C)c1ccccc1 (configuration not stated)	none
CC(=O)c1cccc(N=c2scc(-c3ccc(S(=O)(=O)N4CCOCC4)cc3)n2CCO)c1	Beta apoptosis 75, Calb FLC inconclusive
CN(C)c1ccc(CNc2ccc3c(c2)ncn3C(C)(C)C)cc1	none
O=C(Nc1ccc(Cl)c(Cl)c1)c1ccccc1	none (no result: Calb FLC)
COc1ccc(-c2nn(-c3ccccc3)cc2C(=O)N(C)CC(=O)Nc2cccc(F)c2)cc1	CSC inhib 80 (no result: Calb FLC)
COc1cc(NC(=O)c2sc3ncn(CC(=O)N4CCCC(C)C4)c(=O)c3c2C)cc(OC)c1OC (configuration not stated)	PP1 inh 16.6
COc1ccc(S(=O)(=O)Cc2ccc(C(=O)NCc3ccccc3)o2)cc1	none
COc1ccc2oc(C(=O)OCC(=O)N(C)C3CCCCC3)c(C)c2c1	none
Cc1nc(-c2ccccc2)sc1C(=O)/C=C/c1ccc(Cl)cc1	CSC inhib 94
O=C(Cc1cccs1)N/N=C\c1ccc([N+](=O)[O-])s1	Beta apoptosis 94
CC(C)C1C(C#N)=C(N)Oc2n[nH]c(-c3cccs3)c21 (configuration not stated)	none
Cc1ccc(S(=O)(=O)NC(C)(C)CSc2ccccn2)cc1	none
COc1ccc(CC(=O)N/N=C(\C)CC(=O)NCc2ccco2)cc1OC	none
O=C(COc1ccccc1F)Nc1cc(S(=O)(=O)Nc2cccc(Cl)c2)ccc1O	none (no result: CSC inhib, Calb FLC)
COc1ccc(C(=O)NCC2CCCCC2)cc1S(=O)(=O)N1CCOCC1	none (no result: PP1 inh, PP5 inh, Calb FLC)
O=C(NCc1cccnc1)/C(=C\c1ccc(-c2ccc(Cl)c(Cl)c2)o1)S(=O)(=O)c1ccccc1	Beta apoptosis 104.7, CSC inhib 112.7, Calb FLC inconclusive (no result: Mdm2 MdmX PPI)
Cc1cc(O)c(C(C)C)cc1N=Nc1ccccc1C(=O)O	none
Cc1cc([N+](=O)[O-])nn1CC(=O)N/N=C/c1ccc(O)cc1O	CSC inhib 80
O=C1NC2(CCC3(CC2)OCCO3)NN1c1ccc(Cl)cc1	Calb FLC 106
O=c1cc(OCc2ccccc2)cc[nH]1	none (no result: CSC inhib, Calb FLC)
Nc1nc(-c2ccccc2)c(N=Nc2ccccc2Cl)s1	Calb FLC 101
CCCCCNCC(=O)Nc1cccc(C(=O)Nc2cccc(C(F)(F)F)c2)c1	CSC inhib 93
Cc1ccc(NC(=O)Cc2ccc(Cl)cc2)nc1	none
O=C1C=C(c2ccc(Cl)c(C(F)(F)F)c2)C[C@@H](c2ccc(Cl)cc2)C1	CSC inhib 116 (no result: Calb FLC)
Cc1ccc(S(=O)(=O)N(CC(=O)NCC2CCCO2)Cc2ccc(F)cc2)cc1 (configuration not stated)	PP1 inh 15
CCCCCCCCCC(=O)NNC(=O)c1c(O)c2ccccc2n(CC)c1=O	Calb FLC 113
Cc1cccc[n+]1CCCCCCCCCC[n+]1ccccc1C	none
Clc1ccccc1Nc1nc(-c2ccncc2)nc2ccccc12	none
COc1cc2c(cc1OC)C(C)N(C(=O)c1c(C)noc1C)CC2 (configuration not stated)	none
COc1cc2c(cc1OC)C(C1C(=O)CC(C)(C)CC1=O)N(C(=O)CCl)CC2 (configuration not stated)	none
COc1ccc(SC[C@H](C)CN2CC[C@H](C(C)(C)C)CCC2=O)cc1	none (no result: Calb FLC)
CN(c1ccc(C(=O)N2CCCCCC2)cc1)S(=O)(=O)c1ccccc1	none (no result: Calb FLC)
Cc1ccc(NNC(=O)c2ccno2)cc1C	Calb FLC 93
C=CCN(CC=C)S(=O)(=O)c1ccc(C(=O)Nc2nnc(COC)o2)cc1	Calb FLC 114
O=C(O)c1ccc(-c2nc(-c3ccc(Cl)c(Cl)c3)cs2)cc1	Calb FLC 89 (no result: CSC inhib)
Cc1ccc(-c2cc(-c3ccccc3)nc(NN)n2)cc1	CSC inhib 82.7
CSc1nn2c(C(F)(F)F)cc(C(F)(F)F)nc2c1C(=O)O	Calb FLC 112
O=C(CN(Cc1ccccc1)S(=O)(=O)c1ccc(Br)cc1)NCC1CCCO1 (configuration not stated)	none
COc1cc(NC(=O)CSCc2ccc(Cl)cc2)c(C(=O)O)cc1OC	none
O=C(Nc1ccccc1O)C(c1ccccc1)c1ccccc1	Beta apoptosis 94.2
CCOC(=O)Cn1c(-c2ccccc2)cc(SC)c(C#N)c1=O	none
Cc1c(Cc2ccccc2)sc(/N=C/c2c(O)ccc3ccccc23)c1C(N)=O	CSC inhib 98
CCOc1cc(/C=C2\C(=O)N(c3cccc(C(=O)O)c3)N=C2C(F)(F)F)ccc1OCC(=O)Nc1ccccc1OC	PP1 inh 17 (no result: CSC inhib)
Cc1ccc(NC(=O)NCc2ccccn2)c(C)c1	Calb FLC 95.3 (no result: PP1 inh, PP5 inh)
Cc1ccc(NS(=O)(=O)c2ccc(OCC(=O)NCc3ccccn3)cc2)cc1	none
CCCSc1cc(N)cc([N+](=O)[O-])c1	Calb FLC 97 (no result: CSC inhib)
